Assay outcomes deposited in PubChem by University of Kansas High Throughput Screening Laboratory.
Many of the other results were omitted from the sample, so hits are more common in it than they were.
Pf apPOL block = Pf-apPOL DNA polymerase inhibition; Recombinant Pf-apPOL, molecular beacon fluorescence, 1.5 h; inhibition, % at 10 µM; actives 0.25% (n = 210,000); AID 1794808
mHTT CaM bind = mHTT-calmodulin interaction abrogation | P42858 | AlphaScreen His-mHTT/GST-CaM binding, luminescence | inhibition, % at 15 µM | actives 3.6% (n = 190,000);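 note: 0% = both proteins with DMSO and 100% = one protein alone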
Numbers without * were called inactive; i = inactive; nt = no result given; + = active, no number; ! = repeats disagree. Cut-off read from the data, not from the text of the source: active = inhibition above about 50%; inactive = the rest.

SMILES	Pf apPOL block	mHTT CaM bind
CC(C)(C)C1CCc2c(sc3c2C(=O)NC(c2ccc(O)c([N+](=O)[O-])c2)N3)C1 (stereo not drawn)	-5	59*
COC(=O)c1ccccc1NC(=O)N1CCC2(CC1)Nc1cc(F)ccc1-n1cccc12	2	46
O=C(CN1C(=O)C(=O)c2ccccc21)c1ccc(Cl)cc1	-10	0
O=C(C1CCC1)N1CCN(Cc2noc3ccccc23)CC1	-4	2
Cc1cccc(-n2nc3c(c2NC(=O)c2ccco2)CSC3)c1	2	72*
COc1ccc(C(=O)N2CCCCCC2)cc1OC	-12	-29
COc1ccccc1CN1CCc2nc(Nc3ccc(F)cc3F)ncc2C1	-3	22
N#CC1=C(N)OC2=C(C(=O)CC(c3ccccc3)C2)C1c1cccc(Br)c1 (stereo not drawn)	-1	11
NS(=O)(=O)c1ccc2c(c1)C1C=CCC1C(c1ccc([N+](=O)[O-])cc1)N2 (stereo not drawn)	4	92*
O=C(O)c1ccc(NS(=O)(=O)c2cccc(C(=O)Nc3ccc([N+](=O)[O-])cc3)c2)cc1	1	10
COc1ccc(Cl)cc1NC(=O)NCCc1ccc(N(C)C)cc1	-3	55*
Cc1ccc(S(=O)(=O)c2ccc(Cl)cc2)cc1S(=O)(=O)Nc1ccc(C(=O)O)cc1	3	-2
O=C1C2C(c3cccc(/C=C/c4ccccc4)c3)CC=CC2C(c2ccc(C(F)(F)F)cc2)N1Cc1ccccc1 (stereo not drawn)	-4	-3
Cn1nc(COc2ccccc2)c2c1CCN(C(=O)Nc1cccc(Cl)c1F)C2	0	30
COc1ccc(OC)c2sc(N(CCCn3ccnc3)C(=O)Cc3ccccc3)nc12	-8	68*
COc1cccc2cc(C(N)=O)c(=Nc3ccc(O)cc3)oc12	-4	99*
OC(CN1CCN(c2ccccc2)CC1)Cn1c2ccccc2c2ccccc21 (stereo not drawn)	-5	12
c1ccc(C2=NN3C(C2)c2ccccc2OC32CCCCC2)cc1 (stereo not drawn)	-1	44
CCOc1ccccc1S(=O)(=O)N1CCc2nc(NC(=O)c3cnccn3)sc2C1	18	50*
CCN(CC)C(=O)CC(c1ccc(OC)cc1)c1c(OC)cc(OC)c2c(-c3ccccc3)cc(=O)oc12 (stereo not drawn)	9	88*
N#C/C(=C\c1cccc(Br)c1)c1nn(CCO)c(N)c1C#N	-5	3
O=C(c1cccs1)N1CCN(c2[nH]ncc2-c2ccncc2)CC1	-7	0
O=C(Nc1ccccc1)N1CCc2[nH]cnc2C1c1ccncc1 (stereo not drawn)	1	1
COc1ccc(N2C(=O)C3CCCN3C2c2ccc(N(C)C)cc2)cc1Cl (stereo not drawn)	0	67*
COC(=O)c1ccc(COc2ccc3c(C)cc(=O)oc3c2)cc1	-10	3
SMILES	Pf apPOL block	mHTT CaM bind
COc1ccccc1NC(=O)c1cccc2c1C(=O)c1ccccc1-2	-2	21
Cc1ccc2[nH]c3nc(NN)nnc3c2c1	-6	47
CCN1c2cc(C)ccc2-n2cccc2C12CCN(C(=O)Nc1ccc(F)cc1)CC2	-8	48
O=C1CCCC2=C1C(c1cccnc1)n1nc(SCc3ccccc3F)nc1N2 (stereo not drawn)	-1	4
O=C1CC(c2ccccc2Cl)c2c(n[nH]c2-c2ccccc2)N1 (stereo not drawn)	2	69*
O=C1C2C(c3cccc(/C=C/c4ccccc4)c3)CC=CC2C(c2ccc3ccccc3c2)N1Cc1ccccc1 (stereo not drawn)	-5	-6
C=CCNc1nc(-c2ccncc2)cs1	-4	-1
Cc1ccc(C(=O)Sc2nc(C)cc(C)n2)cc1	0	71*
Cc1ccc(C2CC(C(F)(F)F)n3nc(C(=O)N4CCC(C)CC4)cc3N2)cc1 (stereo not drawn)	-12	18
COc1ccc([C@H]2C[C@@H](O)[C@H](n3cc(-c4ccc(F)cc4)nn3)CN2CC2CCCCC2)cc1	-2	15
CCOCCn1cnc2sc(C(=O)NCC(OCC)OCC)c(C)c2c1=O	-2	-3
CC1=CC(=O)C(C(C)C)=C/C1=N\Oc1c([N+](=O)[O-])cc(Cl)cc1[N+](=O)[O-]	0	+
O=C1C2CC(Br)C(Br)CC2C(=O)N1c1ccccc1O (stereo not drawn)	-13	1
CCC(CC)C(=O)Nc1cc(F)c2nc(N3CCOCC3)ccc2c1	2	3
O=[N+]([O-])c1ccccc1C1Oc2ccccc2C2CC(c3cccs3)=NN21 (stereo not drawn)	-7	20
COc1ccc(Br)c(-c2nnc(-c3ccccc3[N+](=O)[O-])o2)c1	-4	nt
CCOc1cc(C(c2c(C)[nH][nH]c2=O)c2c(C)[nH][nH]c2=O)ccc1O	2	7
Cc1nc2ccccc2n1C(=O)c1ccc(Cl)cc1[N+](=O)[O-]	2	6
O=[N+]([O-])c1ccc2oc3c(c2c1)CCCC3	-3	-4
N=c1oc2c(Cl)cc(Cl)cc2cc1C(N)=O	-2	91*
Nc1c(C(=O)Nc2nccs2)sc2nc3c(cc12)CCC3	-9	26
COc1ccc(S(=O)(=O)Nc2ccc(Nc3ccccc3)cc2)cc1	1	89*
CN(C)c1ccc(/C=C/C=C/c2cc[n+](C)cc2)cc1	-14	60*
COc1ccccc1-c1c(Cc2ccccc2)[nH]n2c(=O)cc(-c3ccccc3)nc12	2	67*
O=C(NCC1CCN(C(=O)Oc2ccccc2)CC1)Nc1ccc(C(F)(F)F)cc1	-6	-16
SMILES	Pf apPOL block	mHTT CaM bind
Cn1nc(-c2cccnc2)[nH]c1=O	-14	nt
CC(C)C1C(=O)N(Cc2cn(CCC3OCCO3)nn2)CCS(=O)(=O)N1Cc1ccc(-c2cccc(N(C)C)c2)cc1 (stereo not drawn)	-1	68*
N#Cc1c(N)nc(SCC(=O)c2ccc(O)c(O)c2)c(C#N)c1-c1cccc(Cl)c1	4	85*
Cc1c(Cl)cccc1NC(=O)Cn1cccc1-c1nnc(C2CC2)o1	-1	-4
CCN(CC)C(=O)Sc1cccc2cccnc12	0	1
Cc1ccccc1Nc1nc(-c2c(C)nc3sccn23)cs1	-4	56*
CCOc1cc2c(c([N+](=O)[O-])c1)NC(C(C)C)C1CC=CC21 (stereo not drawn)	1	73*
CC1=CC(=O)C(C(C)C)=C/C1=N\OC(=O)c1ccc(C(C)(C)C)cc1	-5	i
O=c1[nH]c(=O)n(-c2ccccc2F)c(O)c1C=C1C=Nc2ccc(Br)cc21	5	100*
Cc1cc(C(=O)N2CCC(COCc3ccccc3)CC2)no1	-9	-14
OCCN=C1CCc2c1[nH]c1ccc(C3CCCCC3)cc21	-5	58*
COc1ccc(C2=C(NCCc3ccc(S(N)(=O)=O)cc3)c3ccccc3C2=O)cc1	0	31
Cc1ccc2c(c1)N(C(=O)NCc1ccccc1)CCO2	-2	-1
Cc1ccc(NC(=O)C2CCN(c3cc(=O)n(C)c(=O)n3C)CC2)cc1	-5	35
CCOC(=O)CC1(NC(=O)N2CC3CCCN3c3ccccc32)CCCCC1 (stereo not drawn)	-3	64*
O=C(C1CCCC1)N1CCC(c2nc(-c3ccncc3)n[nH]2)CC1	2	-13
